From PubChem BioAssay AID1053125 (Broad Institute, 2014) come the findings set out here.

Results with a measured potency or affinity are listed apart. Activity calls are given as the source filed them.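 How the source made its calls: active means viability loss whose fitted half-maximal concentration is at most twice the top valid tested dose; inconclusive means flat curve with 30 to 70% loss, or poor fit; inactive means the rest.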

The assay in a line: HepG2 cell cytotoxicity, dose response, cytotoxicity control, ATP luminescence, cherry-pick, set 6 (AID 1053125).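 Further: negative values mean loss of viability signal.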 Conditions: HepG2 viability, ATP luminescence (CellTiter-Glo), 72 h; series mostly up to 26 µM. (ATP-based viability assays read luminescence as a measure of living cells.)
On to `O=c1[nH]c(=O)c2nc(-c3ccc(Cl)cc3)cnc2[nH]1`, for which the compound was classed as inactive. The result for `CC(=O)c1cccc(-c2ccnc3c2CC(C(=O)NCc2ccc(F)c(F)c2)O3)c1` (centres undefined) reads “inactive”. Next, `COc1cc(/C=C(\C#N)C(=O)NC(C)C)cc(Cl)c1O`: “inactive”; `Nn1c(SCC(=O)N2CCCC2)nnc1-c1cccs1`: “inactive”.

Take `CC(C)c1ccc(/C=C2\Oc3c(ccc(O)c3CN3CCN(C)CC3)C2=O)cc1`: the outcome was inactive. In the case of `CCn1c(=N)c(C(=O)NCCCOC)cc2c(=O)n3cccc(C)c3nc21`, the result was inactive. Regarding `COc1ccc(C(=O)c2sc3nc(-c4ccc(OC)cc4)ccc3c2N)cc1`, the compound was classed as inactive. The result for `CC(=O)Oc1ccc2cc(-c3nc4ccccc4n3C)c(=O)oc2c1` reads “inactive”; that for `Cc1ccc2c(c1)-c1c(cnn1CC(=O)Nc1ccccc1N1CCN(C)CC1)CO2`, “inactive”.

Regarding `COc1ccc(S(=O)(=O)N2CCCC2CNC(=O)C(=O)NC2CCCC2)cc1` (centres undefined), the result was inactive. Regarding `COc1ccccc1N1CCN(C2CCC(C)CC2)CC1` (centres undefined), the compound was classed as inactive. The result for `COC(=O)C1=CN(Cc2ccc(OC)c(OC)c2)C=C(C(=O)OC)C1c1cccc(F)c1` reads “inactive”; that for `CCOc1ccc2nc(NCCCNS(=O)(=O)c3ccc(C)cc3)c(C#N)cc2c1`, “inactive”. The result for `Cc1cccn2c(=O)c3cc(C(=O)NCc4ccc(F)cc4)c(=N)n(CCCN4CCOCC4)c3nc12` reads “inactive”.

With `CCN1C=C(C(=O)OC)C(c2cccc(OC)c2OC)C(C(=O)OC)=C1`, the outcome was inactive. Next, `CCOC1=NN(c2ncc(C(F)(F)F)cc2Cl)C(=O)C1`: “inactive”; `O=C(Nc1ccc2c(c1)OCCO2)c1ccc(NC(=O)C2CCCO2)cc1` (centres undefined): “inactive”; `CN1CCN(c2nc3ccccn3c(=O)c2/C=C(\C#N)S(=O)(=O)c2ccccc2)CC1`: “inactive”.

With `COc1ccc(C2C3=C(CCCC3=O)N(CC(=O)O)C3=C2C(=O)CCC3)cc1`, the outcome was inactive.

Consider `Clc1cccc(CN2CCN(Cc3nc(CCc4ccccc4)no3)CC2)c1`, for which the compound was called inactive. Turning to `COCCn1c(=N)c(S(=O)(=O)c2ccc(F)cc2)cc2c(=O)n3ccccc3nc21`, the outcome was inactive. The result for `Cc1ccc(C(=O)OCC(=O)Nc2c(C)nn(-c3ccccc3)c2C)c(O)c1` reads “inactive”; that for `Nc1ccc2nc(-c3ccccc3)cnc2c1`, “inactive”; that for `N#C/C(=C\c1ccc(N2CCOCC2)o1)C(=O)NCCc1ccccc1`, “inactive”. The result for `Cc1c2c(n3c(nc4ccccc43)c1C#N)N(CCN1CCOCC1)CC2` reads “inactive”; that for `Cc1cc(-n2c(=O)c(C#N)cc3c(=O)n4cccc(C)c4nc32)no1`, “inactive”; that for `CCC(C)n1c(=N)c(C#N)cc2c(=O)n3cc(C)ccc3nc21` (centres undefined), “inactive”.

With `CCCOc1ccccc1/C=C1\SC(N)=NC1=O`, the outcome was inactive.

Consider `Cc1c(C=O)c2ccccn2c1C(=O)c1cccs1`, for which the call was inactive. Next, `COc1ccccc1C(=O)c1cc2ccc(O)cc2oc1=O`: “inactive”. Next, `CC(=O)c1cc2ccc(O)cc2oc1=O`: “inactive”; `COc1ccc(Cn2nnnc2C(CC(C)C)N2CCC(C(N)=O)CC2)cc1` (centres undefined): “inactive”.

`COc1ccc(C2CC(c3cccs3)=NN2c2nc(C)c(C(C)=O)s2)cc1OC` (centres undefined): the result was inactive. For `Cc1c(C(=O)NCc2ccc(Cl)c(Cl)c2)sc(=O)n1Cc1cccc(F)c1`, the result was inactive.
